Activity calls are given as the source filed them. How the source made its calls: active means hit-call score of the fitted dose curve at least 0.9, where 1 is the maximum; inactive means score below 0.9.
Assays:
[1] = ATG_CRE_CIS: Attagene CIS-FACTORIAL HepG2 Assay for human cAMP Responsive Element (CRE) binding protein 3 (AID 2282926); conditions: HepG2 CRE cis-reporter, Attagene multiplexed mRNA; actives raise or lower the signal
Summary of the method: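 Transfected HepG2 were treated for 24 hours, then RNA was extracted and reporter cDNA amplified with sequence-specific primers. Labelled fragments were separated by capillary electrophoresis, and the CRE signal was fitted bidirectionally with DMSO as baseline.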

[2] = biological target: CCAAT/enhancer-binding protein beta (Homo sapiens) (UniProt P17676); assay: ATG_C_EBP_CIS: Attagene CIS-FACTORIAL HepG2 Assay for human CCAAT/Enhancer Binding Protein (C/EBP) beta (AID 2282927); conditions: HepG2 Attagene cis-factorial transcription factor reporter; actives raise or lower the signal
Summary of the method: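 Following a 24 h incubation with test chemical, transfected HepG2 cells yielded RNA whose reporter transcripts were quantified by RT-PCR and fluorescent capillary electrophoresis, with DMSO serving as baseline for bidirectional fitting.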

[3] = ATG_CMV_CIS: Attagene CIS-FACTORIAL HepG2 Assay for human CMV (Internal Marker) (AID 2282928); conditions: HepG2 CMV promoter reporter, transcription factor profiling; actives raise or lower the signal;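 further: endpoint acts as a background internal control marker rather than a target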
Summary of the method: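 Cell system: HepG2, transiently transfected multiple reporter units under cis promoters. Exposure: 24 h. Detection: RT-PCR, FAM labeling, HpaI digestion, capillary electrophoresis. Analysis: bidirectional, DMSO baseline.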

[4] = ATG_DR4_LXR_CIS: Attagene CIS-FACTORIAL HepG2 Assay for human Liver X Receptor (LXR), DR4 submotif (AID 2282929); conditions: HepG2 Attagene DR4 cis-reporter, mRNA transcription; actives raise or lower the signal
Summary of the method: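 Fluorescence intensity of labelled reporter cDNA fragments, separated by capillary electrophoresis, gives the signal. HepG2 cells bearing cis-regulated reporter constructs were treated 24 h; activity fitted bidirectionally relative to DMSO negative control.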

[5] = biological target: Aryl hydrocarbon receptor (Homo sapiens) (UniProt P35869); assay: ATG_Ahr_CIS: Attagene CIS-FACTORIAL HepG2 Assay for human Aryl Hydrocarbon Receptor (Ahr) (AID 2282930); conditions: HepG2 AhR cis-factorial reporter transcription; actives raise or lower the signal
Summary of the method: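 Values derive from bidirectional fitting against DMSO negative control. Underlying signal: cis-element reporter mRNA in transiently transfected HepG2, harvested 24 h post-dose and measured by RT-PCR plus capillary electrophoresis.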

[6] = ATG_AP_1_CIS: Attagene CIS-FACTORIAL HepG2 Assay for human Activator Protein 1 (AP-1) (AID 2282931); conditions: HepG2 Attagene cis-factorial AP-1 reporter mRNA; actives raise or lower the signal
Summary of the method: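 Multiplexed HepG2 reporter assay, 24 h dosing. mRNA induction detected by RT-PCR plus capillary electrophoresis. Activity fitted in both directions against DMSO.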

[7] = ATG_AP_2_CIS: Attagene CIS-FACTORIAL HepG2 Assay for human Activator Protein 2 (AP-2) (AID 2282932); conditions: HepG2 AP-2 cis-reporter, Attagene transcription factor profiling; actives raise or lower the signal
Summary of the method: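 Bidirectional curve fitting against DMSO was applied to reporter mRNA signals from HepG2 cells 24 h after dosing. Cis-promoter reporter units, transiently transfected, were read by RT-PCR plus capillary electrophoresis.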

[8] = ATG_BRE_CIS: Attagene CIS-FACTORIAL HepG2 Assay for human Bone Morphogenetic Protein (BMP) Response Element (BRE) (AID 2282933); conditions: HepG2 BMP response element reporter, Attagene transcription factor profiling; actives raise or lower the signal
Summary of the method: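 Multiplexed cis-reporter assay, HepG2, 24 h exposure. mRNA from reporter units quantified via RT-PCR/CE; DMSO baseline; bidirectional curve fit.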

[9] = biological target: Retinoic acid receptor alpha (Homo sapiens) (UniProt P10276); assay: ATG_DR5_RAR_CIS: Attagene CIS-FACTORIAL HepG2 Assay for human Retinoic Acid Receptor Alpha (RARE), DR5 submotif (AID 2282934); conditions: HepG2 Attagene cis-factorial RARE DR5 reporter, mRNA; actives raise or lower the signal
Summary of the method: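 Endpoint fitted in both directions relative to DMSO as negative control. It reflects DR5 cis-element reporter mRNA induction in transiently transfected HepG2 cells, measured 24 h after dosing through RT-PCR and fluorescent capillary electrophoresis.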

[10] = biological target: Transcription factor E2F1 (Homo sapiens) (UniProt Q01094); assay: ATG_E2F_CIS: Attagene CIS-FACTORIAL HepG2 Assay for human E2F Transcription Factor 1 (AID 2282935); conditions: HepG2 Attagene cis-reporter, E2F reporter RNA transcripts; actives raise or lower the signal
Summary of the method: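 Multiplexed cis-reporter assay: HepG2, transient transfection, 24 h dosing, mRNA quantitation by labeled RT-PCR and CE.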

[11] = ATG_E_Box_CIS: Attagene CIS-FACTORIAL HepG2 Assay for human Enhancer Box (E-box) (AID 2282936); conditions: HepG2 E-box cis-reporter transcription, actives raise or lower the signal
Summary of the method: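 Multiplexed CIS reporter system in transiently transfected HepG2 cells measures native transcription factor activity. Reporter RNA after 24 h exposure is profiled by RT-PCR-capillary electrophoresis.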

[12] = ATG_M_61_CIS: Attagene CIS-FACTORIAL HepG2 Assay for M61 Transcription Factor (Internal Marker) (AID 2282937); conditions: HepG2 Attagene CIS-FACTORIAL M61 internal marker reporter; actives raise or lower the signal
Summary of the method: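 Endogenous transcription factor activity in HepG2 is read through transiently transfected cis-element reporter units. After 24 h dosing, RNA undergoes reverse transcription, PCR and primer extension with 6-FAM before capillary electrophoresis; DMSO-referenced bidirectional fit.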

[13] = ATG_EGR_CIS: Attagene CIS-FACTORIAL HepG2 Assay for human Early Growth Response 1 (EGR1) (AID 2282938); conditions: HepG2 Attagene CIS-FACTORIAL EGR reporter mRNA; actives raise or lower the signal
Summary of the method: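 Activity is taken as induction or loss of reporter mRNA versus DMSO, fitted bidirectionally. Transcripts from cis-regulated reporter units in transiently transfected HepG2 were measured after 24 h by RT-PCR with capillary electrophoresis.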

[14] = ATG_M_19_CIS: Attagene CIS-FACTORIAL HepG2 Assay for M19 Transcription Factor (Internal Marker) (AID 2282939); conditions: HepG2 Attagene CIS-FACTORIAL M19 internal marker reporter; actives raise or lower the signal
Summary of the method: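 Signals come from fluorescence of labelled reporter-specific PCR fragments resolved by capillary electrophoresis, following 24 h treatment of HepG2 cells transfected with cis-promoter reporter units; activity was fitted in both directions relative to DMSO.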

[15] = ATG_Ets_CIS: Attagene CIS-FACTORIAL HepG2 Assay for human Erythroblast Transformation Specific (ETS) (AID 2282941); conditions: HepG2 ETS cis-reporter transcription, actives raise or lower the signal
Summary of the method: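 After transient cis-reporter transfection, HepG2 cells receive test chemical for 24 h. Reporter mRNA levels, measured by RT-PCR and capillary electrophoresis fluorescence, are analysed bidirectionally relative to the DMSO baseline.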

[16] = biological target: Hepatocyte nuclear factor 3-beta (Homo sapiens) (UniProt Q9Y261); assay: ATG_FoxA2_CIS: Attagene CIS-FACTORIAL HepG2 Assay for human Forkhead box A2 (FOXA2) (AID 2282942); conditions: HepG2 cis-reporter transcription factor activity, 24 h; actives raise or lower the signal
Summary of the method: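 Reporter transcript induction is measured by fluorescence after capillary electrophoresis of RT-PCR products from HepG2 cells exposed 24 h. Cis-regulated reporter units report endogenous factor activity; curves fitted both directions against DMSO.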

[17] = ATG_FoxO_CIS: Attagene CIS-FACTORIAL HepG2 Assay for human Forkhead box O (FoxO) (AID 2282943); conditions: HepG2 Attagene cis-reporter, FoxO element, mRNA; actives raise or lower the signal
Summary of the method: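 Values reflect reporter mRNA induction or loss in HepG2 cells 24 h post-dosing, fitted bidirectionally with DMSO as negative control and baseline. Detection used RT-PCR and fluorescence capillary electrophoresis.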

[18] = ATG_GATA_CIS: Attagene CIS-FACTORIAL HepG2 Assay for human GATA Binding Protein (AID 2282944); conditions: HepG2 GATA cis-element reporter, Attagene multiplex mRNA; actives raise or lower the signal
Summary of the method: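 After transfecting HepG2 cells with multiple cis-regulated reporter units, chemicals are dosed for 24 h; isolated RNA undergoes RT-PCR and fluorescent labeling before capillary electrophoresis, with activity expressed against DMSO.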

[19] = ATG_GLI_CIS: Attagene CIS-FACTORIAL HepG2 Assay for human Zinc Finger Protein GLI1 (AID 2282945); conditions: HepG2, Attagene cis-factorial reporter mRNA, GLI element; actives raise or lower the signal
Summary of the method: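 HepG2 cells transiently transfected with cis-promoter multiplexed reporter units report endogenous transcription factor activity. After 24 h chemical exposure, reporter mRNA was quantified by RT-PCR, 6-FAM labelling, HpaI digestion and capillary electrophoresis, with bidirectional fitting against DMSO.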

[20] = ATG_ERE_CIS: Attagene CIS-FACTORIAL HepG2 Assay for Estrogen Response Element (ERE) (AID 2282940); conditions: HepG2 ERE cis-reporter, Attagene RNA transcript; actives raise or lower the signal
Summary of the method: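 Fluorescence of capillary-separated, FAM-labelled reporter cDNA fragments indicates reporter mRNA levels in HepG2 cells exposed to chemicals for 24 h. Transient transfection with cis-regulated units; data fitted in both directions against DMSO.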

Measured: AC50

Sequence of CCAAT/enhancer-binding protein beta (Homo sapiens) (P17676 whole entry, looked up): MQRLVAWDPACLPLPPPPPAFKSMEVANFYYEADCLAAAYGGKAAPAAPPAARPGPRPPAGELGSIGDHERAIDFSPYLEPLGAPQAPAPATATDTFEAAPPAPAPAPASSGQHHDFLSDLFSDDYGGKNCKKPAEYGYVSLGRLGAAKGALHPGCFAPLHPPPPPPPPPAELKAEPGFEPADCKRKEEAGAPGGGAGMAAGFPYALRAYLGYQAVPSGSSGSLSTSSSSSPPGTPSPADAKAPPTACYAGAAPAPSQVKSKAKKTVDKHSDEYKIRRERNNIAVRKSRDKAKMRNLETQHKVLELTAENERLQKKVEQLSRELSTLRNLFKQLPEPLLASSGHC
Sequence of Transcription factor E2F1 (Homo sapiens) (Q01094 whole entry, looked up): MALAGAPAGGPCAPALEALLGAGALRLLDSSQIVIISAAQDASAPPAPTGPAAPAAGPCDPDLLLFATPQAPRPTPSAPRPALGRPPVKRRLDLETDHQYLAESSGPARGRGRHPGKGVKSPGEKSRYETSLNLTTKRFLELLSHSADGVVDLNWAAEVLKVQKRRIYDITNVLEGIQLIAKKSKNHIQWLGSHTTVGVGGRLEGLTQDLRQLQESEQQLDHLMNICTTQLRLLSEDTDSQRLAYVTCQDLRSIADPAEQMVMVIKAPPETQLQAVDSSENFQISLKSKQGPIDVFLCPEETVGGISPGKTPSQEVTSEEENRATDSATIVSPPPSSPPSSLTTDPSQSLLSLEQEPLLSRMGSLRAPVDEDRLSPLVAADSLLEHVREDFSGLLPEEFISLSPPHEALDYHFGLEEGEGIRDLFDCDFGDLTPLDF
Sequence of Aryl hydrocarbon receptor (Homo sapiens) (P35869 whole entry, looked up): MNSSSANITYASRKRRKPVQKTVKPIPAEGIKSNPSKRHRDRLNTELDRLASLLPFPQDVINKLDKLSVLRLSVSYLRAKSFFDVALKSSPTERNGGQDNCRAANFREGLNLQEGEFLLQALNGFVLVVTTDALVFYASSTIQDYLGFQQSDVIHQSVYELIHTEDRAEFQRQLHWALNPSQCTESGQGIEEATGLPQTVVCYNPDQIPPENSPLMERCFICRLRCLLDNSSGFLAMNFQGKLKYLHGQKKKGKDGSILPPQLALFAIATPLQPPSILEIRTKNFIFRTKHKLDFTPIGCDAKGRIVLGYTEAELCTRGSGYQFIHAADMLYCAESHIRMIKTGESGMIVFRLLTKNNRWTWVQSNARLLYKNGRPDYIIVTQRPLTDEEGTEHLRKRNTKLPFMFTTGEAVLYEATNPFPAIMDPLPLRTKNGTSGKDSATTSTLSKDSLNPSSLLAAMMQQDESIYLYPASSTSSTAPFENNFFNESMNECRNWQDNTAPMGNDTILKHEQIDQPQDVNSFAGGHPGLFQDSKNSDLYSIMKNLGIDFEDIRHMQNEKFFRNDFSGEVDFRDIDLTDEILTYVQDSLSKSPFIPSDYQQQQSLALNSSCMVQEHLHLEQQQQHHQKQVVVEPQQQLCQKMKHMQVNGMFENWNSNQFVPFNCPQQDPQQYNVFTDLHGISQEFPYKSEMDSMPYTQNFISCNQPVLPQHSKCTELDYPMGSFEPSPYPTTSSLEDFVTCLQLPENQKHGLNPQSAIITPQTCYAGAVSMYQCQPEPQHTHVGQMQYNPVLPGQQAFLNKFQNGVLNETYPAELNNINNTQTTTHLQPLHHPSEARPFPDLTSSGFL
Sequence of Retinoic acid receptor alpha (Homo sapiens) (P10276 whole entry, looked up): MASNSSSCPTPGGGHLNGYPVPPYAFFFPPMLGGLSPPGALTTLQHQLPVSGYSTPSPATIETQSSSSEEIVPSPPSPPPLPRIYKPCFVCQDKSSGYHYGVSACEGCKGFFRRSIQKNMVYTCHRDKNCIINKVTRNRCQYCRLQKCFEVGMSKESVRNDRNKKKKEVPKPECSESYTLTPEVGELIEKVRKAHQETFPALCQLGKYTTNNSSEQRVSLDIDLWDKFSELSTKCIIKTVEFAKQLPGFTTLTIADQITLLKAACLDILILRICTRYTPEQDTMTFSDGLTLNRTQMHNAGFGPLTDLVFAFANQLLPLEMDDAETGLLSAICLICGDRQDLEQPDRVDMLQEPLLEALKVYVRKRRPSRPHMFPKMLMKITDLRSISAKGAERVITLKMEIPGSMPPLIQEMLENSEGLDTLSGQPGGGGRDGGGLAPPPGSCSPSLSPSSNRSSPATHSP
Sequence of Hepatocyte nuclear factor 3-beta (Homo sapiens) (Q9Y261 whole entry, looked up): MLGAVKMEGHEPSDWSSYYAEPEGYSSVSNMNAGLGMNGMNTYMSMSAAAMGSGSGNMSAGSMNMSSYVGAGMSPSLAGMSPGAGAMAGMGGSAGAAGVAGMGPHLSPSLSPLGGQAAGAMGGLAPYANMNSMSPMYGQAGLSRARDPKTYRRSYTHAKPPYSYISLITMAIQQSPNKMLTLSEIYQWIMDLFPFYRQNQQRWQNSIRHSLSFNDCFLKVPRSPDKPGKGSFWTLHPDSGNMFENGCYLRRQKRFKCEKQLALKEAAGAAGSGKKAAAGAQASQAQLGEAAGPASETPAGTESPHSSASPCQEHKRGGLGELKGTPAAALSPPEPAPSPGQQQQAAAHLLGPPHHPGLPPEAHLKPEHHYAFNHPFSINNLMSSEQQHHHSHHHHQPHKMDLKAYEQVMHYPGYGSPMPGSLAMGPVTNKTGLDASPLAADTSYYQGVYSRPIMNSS

CC(CN1c2ccccc2Sc2ccccc21)N(C)C (stereo not drawn)
active: [4] 33.4 µM | [7] 40.6 µM | [10] 33.4 µM | [11] 55.5 µM | [13] 25.2 µM
not listed: [20]
inactive: all other assays above

Nc1nc2ccc([N+](=O)[O-])cc2s1
active: [5] 5.26 µM | [8] 100 µM
not listed: [20]
inactive: all other assays above

CC(C)(C)NC(N)=O
not listed: [9]
inactive: all other assays above

Cc1ccc(C=O)cc1
not listed: [9]
inactive: all other assays above

CC(C)(C)c1cc(CCC(=O)NN)cc(C(C)(C)C)c1O
not listed: [10] | [11] | [12] | [20]
inactive: all other assays above

CC(=O)[C@H]1CC[C@H]2[C@@H]3CC=C4C[C@@H](O)CC[C@]4(C)[C@H]3CC[C@]12C
active: [20] 2.32 µM
not listed: [9]
inactive: all other assays above

CCCCOCCOCCSC#N
not listed: [10] | [20]
inactive: all other assays above

NNc1nc(-c2ccc(N)cc2)cs1
not listed: [9]
inactive: all other assays above

Source: PubChem BioAssay (EPA / NIEHS)
